Test results from the supplement of paper PMC12350171.
Structures can show the parent of a compound that is named as a salt.

Experiments:
Settings in all cases: 20 µM
[1] = tested on: Salmonella enterica typhimurium; assay: growth AUC normalised to DMSO control (fraction of control); higher = less growth inhibition, active = hit call of the paper
In short: (§1)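 Pathogens passaged twice anaerobically were inoculated at a starting OD578 of 0.01 into pre-reduced mGAM plates with drug at 20 μM and 1% DMSO, sealed with breathable membranes. Haemophilus parainfluenzae medium was supplemented with hemin and NAD. OD578 was read hourly for 24 h, with three biological replicates. Growth-curve AUC was computed by the trapezoidal rule up to the exponential-to-stationary transition and normalised to DMSO controls on the same plate.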

Shigella flexneri = assay: as above
In short: as §1

Vibrio cholerae = assay: as above
In short: as §1

[2] = tested on: Yersinia pseudotuberculosis; assay: as above
In short: as §1

P. vulgatus RND KO = assay: growth AUC normalised to DMSO control (median) (fraction of control); higher = less growth inhibition, active = hit call of the paper
In short: (§2)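 Strains were passaged twice overnight without oxygen, then grown in mGAM in 96-well plates with each approved-drug library compound at 20 μM and 1% DMSO, starting at OD578 0.01. OD578 was read hourly for 24 h inside an anaerobic incubator. Curves were truncated at entry into stationary phase, and the trapezoidal-rule area under the curve was normalised to same-plate vehicle wells. The value is the median across three biological replicates.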

P. vulgatus WT = assay: as above
In short: as §2

[3] = tested on: S. enterica typhimurium WT; assay: as above
In short: as §2

[4] = tested on: S. enterica typhimurium tolC KO; assay: as above
In short: as §2

Measured: growth AUC normalised to DMSO control
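Wherever growth AUC normalised to DMSO control (median) is given: active when median AUC fell below 0.1.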

CC[C@H]1OC(=O)[C@H](C)[C@@H](O[C@H]2C[C@@](C)(OC)[C@@H](O)[C@H](C)O2)[C@H](C)[C@@H](O[C@@H]2O[C@H](C)C[C@H](N(C)C)[C@H]2O)[C@](C)(OC)C[C@@H](C)C(=O)[C@H](C)[C@@H](O)[C@]1(C)O [Clarithromycin]
active: [1] 0.688 | Shigella flexneri 0.508 | Vibrio cholerae 0.0231 | [2] 0.799 | P. vulgatus RND KO 0.0127 | P. vulgatus WT 0.0156 | [4] 0.00712
inactive: [3] 0.744

c1ccc(C2CN3CCSC3=N2)cc1 (centres undefined) [Tetramisole hydrochloride]
inactive: [1] 1.01 | Shigella flexneri 1.03 | Vibrio cholerae 1.01 | [2] 1.01

O=C(NCC(O)CO)c1c(I)c(C(=O)NCC(O)CO)c(I)c(N(CCO)C(=O)CO)c1I (centres undefined) [Ioversol]
inactive: [1] 1.01 | Shigella flexneri 1.03 | Vibrio cholerae 1.07 | [2] 1.03 | P. vulgatus RND KO 1.03 | P. vulgatus WT 1.03 | [3] 1 | [4] 1.01

CN(C)CCCN1c2ccccc2CCc2ccc(Cl)cc21 [Clomipramine hydrochloride]
inactive: [1] 0.992 | Shigella flexneri 1 | Vibrio cholerae 0.874 | [2] 1.01 | P. vulgatus RND KO 0.976 | P. vulgatus WT 0.957 | [3] 1.01 | [4] 0.962

COC(=O)Nc1nc2cc(C(=O)c3ccccc3)ccc2[nH]1 [Mebendazole]
inactive: [1] 0.975 | Shigella flexneri 0.975 | Vibrio cholerae 0.951 | [2] 0.996 | P. vulgatus RND KO 0.998 | P. vulgatus WT 0.991 | [3] 0.998 | [4] 0.989

CN(C)CCOc1ccc(/C(=C(/CCCl)c2ccccc2)c2ccccc2)cc1 [Toremifene]
inactive: [1] 1.01 | Shigella flexneri 1.05 | Vibrio cholerae 1.05 | [2] 1.06 | P. vulgatus RND KO 0.973 | P. vulgatus WT 1.01 | [3] 1.02 | [4] 0.983

C[C@@H]1C[C@H]2[C@@H]3C[C@H](F)C4=CC(=O)C=C[C@]4(C)[C@@]3(Cl)[C@@H](O)C[C@]2(C)[C@H]1C(=O)COC(=O)C(C)(C)C [Clocortolone pivalate]
inactive: [1] 1.03 | Shigella flexneri 1.06 | Vibrio cholerae 1.12 | [2] 1.05 | [3] 1.01 | [4] 1.04
active: P. vulgatus RND KO 0.0165 | P. vulgatus WT 0.0896

CCCCNc1c(C(=O)OCC)c(C)nc2c1cnn2CC [Tracazolate hydrochloride]
inactive: [1] 1 | Shigella flexneri 1.03 | Vibrio cholerae 1.04 | [2] 0.996 | P. vulgatus RND KO 0.978 | P. vulgatus WT 0.983 | [3] 0.999 | [4] 0.952

C#CCN(C)Cc1ccccc1 [Pargyline hydrochloride]
inactive: [1] 0.964 | Shigella flexneri 1.03 | Vibrio cholerae 0.942 | [2] 0.994 | P. vulgatus RND KO 1.01 | P. vulgatus WT 1 | [3] 1 | [4] 1.01

CN(CCOc1ccc(CC2SC(=O)NC2=O)cc1)c1ccccn1 (centres undefined) [Rosiglitazone hydrochloride]
inactive: [1] 1.02 | Shigella flexneri 1.08 | Vibrio cholerae 1.01 | [2] 0.975 | P. vulgatus RND KO 1.06 | P. vulgatus WT 1.04 | [3] 1.02 | [4] 0.993

C[n+]1ccccc1/C=N/O [Pralidoxime chloride]
inactive: [1] 0.998 | Shigella flexneri 1.01 | Vibrio cholerae 0.971 | [2] 1.01 | P. vulgatus RND KO 1.01 | P. vulgatus WT 1 | [3] 1.01 | [4] 1

CC(C)NCC(O)c1ccc(O)c(O)c1 (single isomer, unassigned; (-)) [(-) Isoproterenol hydrochloride]
inactive: [1] 1.01 | Shigella flexneri 1.03 | Vibrio cholerae 1.05 | [2] 1.02 | P. vulgatus RND KO 0.979 | P. vulgatus WT 0.967 | [3] 1 | [4] 0.992

O=C1CCc2ccc(OCCCCN3CCN(c4cccc(Cl)c4Cl)CC3)cc2N1 [Aripiprazole]
inactive: [1] 1.02 | Shigella flexneri 1.03 | Vibrio cholerae 1.02 | [2] 1.01 | P. vulgatus RND KO 0.889 | P. vulgatus WT 0.891 | [3] 1.01 | [4] 0.92

C[C@H](CCC(=O)O)[C@H]1CC[C@H]2[C@@H]3C(=O)C[C@@H]4CC(=O)CC[C@]4(C)[C@H]3CC(=O)[C@]12C [Dehydrocholic acid]
inactive: [1] 0.98 | Shigella flexneri 0.968 | Vibrio cholerae 0.983 | [2] 0.957 | P. vulgatus RND KO 1.01 | P. vulgatus WT 0.983 | [3] 0.999 | [4] 0.66

C[C@@H]1CCC[C@H](C)N1NC(=O)c1ccc(Cl)c(S(N)(=O)=O)c1 [Clopamide]
inactive: [1] 0.976 | Shigella flexneri 0.97 | Vibrio cholerae 0.982 | [2] 0.992 | P. vulgatus RND KO 1 | P. vulgatus WT 0.981 | [3] 1.01 | [4] 0.988

O=C(CCCN1CCC(O)(c2ccc(Br)cc2)CC1)c1ccc(F)cc1 [Bromperidol]
inactive: [1] 1.02 | Shigella flexneri 0.984 | Vibrio cholerae 0.999 | [2] 0.997 | P. vulgatus RND KO 0.999 | P. vulgatus WT 1.01 | [3] 0.998 | [4] 0.974
